# Laboratory results taken from the supplement of paper PMC8975748.
# Structures can show the parent of a compound that is named as a salt. ± gives the standard deviation of the averaged measurements.
# Assays:
# [1] = test system: Saccharomyces cerevisiae BY4741 SeMeCo community; test: mean cell size (pixel area) (pixels); higher = larger cells; conditions: 10 µM; 24 h; SM minimal medium
# Summary of the method: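 Mean cell pixel area per well was determined by automated confocal microscopy with Harmony analysis of paraformaldehyde-fixed cells. The cells, a Saccharomyces cerevisiae BY4741 community of four plasmids that each complement one auxotrophy and carry a fluorescent marker, were incubated for 24 h with drug at a final 10 µM in SM medium in 384-well plates. Numbers are averaged over 3 replicates. Same SeMeCo high-content imaging drug screen: Selleck FDA-approved drugs at 10 µM, 24 h in SM medium, 384-well plates, 3 replicates.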
# [2] = test system: Saccharomyces cerevisiae BY4741 SeMeCo community; test: z-score of prototroph abundance vs DMSO median; higher = larger share of this subpopulation than in DMSO controls; conditions: 10 µM; 24 h; SM minimal medium; subpopulation (auxotrophy): Prototroph
# Summary of the method: (§1)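 A Saccharomyces cerevisiae BY4741 community carried four plasmids, each restoring one auxotrophy and encoding a distinct fluorescent protein. It was pre-grown overnight to OD600 1.0, diluted to 0.3, and 70 µl was added to 384-well plates acoustically predosed with library drugs (10 µM final), then grown 24 h in minimal SM medium. Cells were paraformaldehyde-fixed and imaged by automated confocal microscopy, with single-auxotroph fluorescent strains setting thresholds and autofluorescence correction. Each subpopulation's abundance was scored as a z-score against the vehicle-well median.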
# [3] = test system: Saccharomyces cerevisiae BY4741 SeMeCo community; test: z-score of subpopulation abundance vs DMSO median, subpopulation auxotrophic for L; higher = larger share of this subpopulation than in DMSO controls; conditions: 10 µM; 24 h; SM minimal medium; subpopulation (auxotrophy): L
# Summary of the method: as §1
# [4] = test system: Saccharomyces cerevisiae BY4741 SeMeCo community; test: z-score of subpopulation abundance vs DMSO median, subpopulation auxotrophic for U; higher = larger share of this subpopulation than in DMSO controls; conditions: 10 µM; 24 h; SM minimal medium; subpopulation (auxotrophy): U
# Summary of the method: as §1
# [5] = test system: Saccharomyces cerevisiae BY4741 SeMeCo community; test: z-score of subpopulation abundance vs DMSO median, subpopulation auxotrophic for H; higher = larger share of this subpopulation than in DMSO controls; conditions: 10 µM; 24 h; SM minimal medium; subpopulation (auxotrophy): H
# Summary of the method: as §1
# [6] = test system: Saccharomyces cerevisiae BY4741 SeMeCo community; test: z-score of subpopulation abundance vs DMSO median, subpopulation auxotrophic for LU; higher = larger share of this subpopulation than in DMSO controls; conditions: 10 µM; 24 h; SM minimal medium; subpopulation (auxotrophy): LU
# Summary of the method: as §1
# [7] = test system: Saccharomyces cerevisiae BY4741 SeMeCo community; test: z-score of subpopulation abundance vs DMSO median, subpopulation auxotrophic for LM; higher = larger share of this subpopulation than in DMSO controls; conditions: 10 µM; 24 h; SM minimal medium; subpopulation (auxotrophy): LM
# Summary of the method: as §1
# [8] = test system: Saccharomyces cerevisiae BY4741 SeMeCo community; test: z-score of subpopulation abundance vs DMSO median, subpopulation auxotrophic for HM; higher = larger share of this subpopulation than in DMSO controls; conditions: 10 µM; 24 h; SM minimal medium; subpopulation (auxotrophy): HM
# Summary of the method: as §1
# [9] = test system: Saccharomyces cerevisiae BY4741 SeMeCo community; test: z-score of subpopulation abundance vs DMSO median, subpopulation auxotrophic for HU; higher = larger share of this subpopulation than in DMSO controls; conditions: 10 µM; 24 h; SM minimal medium; subpopulation (auxotrophy): HU
# Summary of the method: as §1
# [10] = test system: Saccharomyces cerevisiae BY4741 SeMeCo community; test: z-score of subpopulation abundance vs DMSO median, subpopulation auxotrophic for UM; higher = larger share of this subpopulation than in DMSO controls; conditions: 10 µM; 24 h; SM minimal medium; subpopulation (auxotrophy): UM
# Summary of the method: as §1
# [11] = test system: Saccharomyces cerevisiae BY4741 SeMeCo community; test: z-score of subpopulation abundance vs DMSO median, subpopulation auxotrophic for HL; higher = larger share of this subpopulation than in DMSO controls; conditions: 10 µM; 24 h; SM minimal medium; subpopulation (auxotrophy): HL
# Summary of the method: as §1
# [12] = test system: Saccharomyces cerevisiae BY4741 SeMeCo community; test: z-score of subpopulation abundance vs DMSO median, subpopulation auxotrophic for HLM; higher = larger share of this subpopulation than in DMSO controls; conditions: 10 µM; 24 h; SM minimal medium; subpopulation (auxotrophy): HLM
# Summary of the method: as §1
# [13] = test system: Saccharomyces cerevisiae BY4741 SeMeCo community; test: z-score of subpopulation abundance vs DMSO median, subpopulation auxotrophic for HUM; higher = larger share of this subpopulation than in DMSO controls; conditions: 10 µM; 24 h; SM minimal medium; subpopulation (auxotrophy): HUM
# Summary of the method: as §1
# [14] = test system: Saccharomyces cerevisiae BY4741 SeMeCo community; test: z-score of subpopulation abundance vs DMSO median, subpopulation auxotrophic for LUM; higher = larger share of this subpopulation than in DMSO controls; conditions: 10 µM; 24 h; SM minimal medium; subpopulation (auxotrophy): LUM
# Summary of the method: as §1
# [15] = test system: Saccharomyces cerevisiae BY4741 SeMeCo community; test: z-score of subpopulation abundance vs DMSO median, subpopulation auxotrophic for HLUM; higher = larger share of this subpopulation than in DMSO controls; conditions: 10 µM; 24 h; SM minimal medium; subpopulation (auxotrophy): HLUM
# Summary of the method: as §1
# [16] = test system: Saccharomyces cerevisiae BY4741 SeMeCo community; test: z-score of subpopulation abundance vs DMSO median, subpopulation auxotrophic for M; higher = larger share of this subpopulation than in DMSO controls; conditions: 10 µM; 24 h; SM minimal medium; subpopulation (auxotrophy): M
# Summary of the method: as §1
SMILES,mean cell size [1],z-score of prototroph abundance [2],z-score of subpopulation abundance [3],z-score of subpopulation abundance [4],z-score of subpopulation abundance [5],z-score of subpopulation abundance [6],z-score of subpopulation abundance [7],z-score of subpopulation abundance [8],z-score of subpopulation abundance [9],z-score of subpopulation abundance [10],z-score of subpopulation abundance [11],z-score of subpopulation abundance [12],z-score of subpopulation abundance [13],z-score of subpopulation abundance [14],z-score of subpopulation abundance [15],z-score of subpopulation abundance [16]
CN[C@H]1CC[C@@H](c2ccc(Cl)c(Cl)c2)c2ccccc21 [Sertraline HCl],12.4 ± 0.056,1.15,-0.29,-0.41,-1.14,-0.7,-0.97,-0.87,-1.26,-0.56,-0.5,-0.66,-0.4,-1.09,-0.97,–
CCN(CC)C(=O)C1(c2ccccc2)CC1CN (stereo not given) [Milnacipran HCl],12.3 ± 0.28,0.28,0.74,0.47,-1.04,–,–,-0.8,-0.14,0.33,-0.61,-0.14,–,0.17,-0.13,-0.86
C[C@H]1O[C@@H](O[C@H]2[C@@H](O)C[C@H](O[C@H]3[C@@H](O)C[C@H](O[C@H]4CC[C@@]5(C)[C@H](CC[C@@H]6[C@@H]5C[C@@H](O)[C@]5(C)[C@@H](C7=CC(=O)OC7)CC[C@]65O)C4)O[C@@H]3C)O[C@@H]2C)C[C@H](O)[C@@H]1O [Digoxin],12.4 ± 0.22,–,-0.7,0.17,0.21,–,-0.41,–,0.8,-0.69,–,-0.7,–,-0.61,-0.34,-1.12
CC1(C)S[C@@H]2[C@H](NC(=O)[C@H](N)c3ccccc3)C(=O)N2[C@H]1C(=O)O [Ampicillin Trihydrate],12.4 ± 0.33,0.28,–,-0.13,–,-0.05,0.29,-0.06,-0.36,-0.18,-0.3,0.52,–,0.23,-0.25,-0.37
COc1ccc(C(=O)NCc2ccc(OCCN(C)C)cc2)cc1OC [Itopride hydrochloride],–,-0.3,0,-0.45,-0.37,0.56,0.86,–,0.11,0.38,-0.33,–,0.81,–,-0.16,0.65
CCOC(=O)CCC(=O)O[C@H]1[C@H](O[C@@H]2[C@@H](C)[C@H](O[C@H]3C[C@@](C)(OC)[C@@H](O)[C@H](C)O3)[C@@H](C)C(=O)O[C@H](CC)[C@@](C)(O)[C@H](O)[C@@H](C)C(=O)[C@H](C)C[C@@]2(C)O)O[C@H](C)C[C@@H]1N(C)C [Erythromycin Ethylsuccinate],12.4 ± 0.15,-2.21,–,-0.67,1.99,–,3.22,3.14,–,-0.31,3.1,2.71,1.68,2.68,0.83,1.39
CCc1nc(N)nc(N)c1-c1ccc(Cl)cc1 [Pyrimethamine],12.3 ± 0.38,0.23,-0.63,-0.01,-0.47,-0.16,0.19,-0.27,–,-0.1,-0.25,-0.3,0.42,0.49,-0.2,–
Cc1[nH]cnc1CN1CCc2c(c3ccccc3n2C)C1=O [Alosetron Hydrochloride],12 ± 0.2,–,0.02,1.4,-0.22,1.07,0.27,0.69,0.97,0.96,0,0.08,0.46,-0.03,1.5,–
CCCCNC(=O)NS(=O)(=O)c1ccc(C)cc1 [Tolbutamide],12.5 ± 0.33,0.43,-0.55,0.61,-0.84,–,-0.86,-0.14,–,-0.16,-0.54,-0.11,-0.36,-1,0.19,-0.57
O=C(O)c1cc(/N=N/c2ccc(O)c(C(=O)O)c2)ccc1O [Olsalazine Sodium],–,1.33,-0.47,-0.08,-0.62,–,-0.58,–,-0.74,-1.01,-0.76,-1.25,-0.73,-0.7,-0.84,-0.62
NC(=O)N/N=C/c1ccc([N+](=O)[O-])o1 [Nitrofural],12.84 ± 0.1,-0.16,–,–,-0.29,-0.35,-1.3,0.63,-0.42,0.54,0,3.28,-0.73,-0.73,0.17,1.2
CN[C@@H]1[C@@H](O)[C@@H](O[C@@H]2[C@@H](O)[C@H](O[C@H]3O[C@H](CN)[C@@H](O)[C@H](O)[C@H]3O)[C@@H](N)C[C@H]2NC(=O)[C@@H](O)CN)OC[C@]1(C)O [Isepamicin Sulphate],–,-0.32,-1.49,1.4,-0.38,–,-0.22,-0.49,1.15,1.19,-1.07,-0.7,0.82,0.03,-0.09,0
CCN(CC)CCOCCOC(=O)C1(c2ccccc2)CCCC1 [Pentoxyverine Citrate],12.5 ± 0.13,0.37,-0.03,0.17,-0.71,–,-0.24,-0.96,-0.94,-0.39,–,-0.05,-1.14,–,–,-0.67
CCCCCCCCc1ccc(CCC(N)(CO)CO)cc1 [Fingolimod],12.1 ± 0.37,2.04,–,-1.09,-0.65,-0.72,-1.42,-1.86,–,-1.44,-1.71,-1.02,-1.31,-1.47,–,-1.67
